The values that follow come from PubChem BioAssay (NCI).

What all share (test): NCI-60 one-dose screen, 48 h (100 = growth as untreated, 0 = no growth, -100 = all killed)
In assay [1] the test system is NCI-H23 lung. To be noted: 10 µM unless noted.
The subject of assay [2] is NCI-H226 lung. To be noted: 10 µM unless noted.
Assay [3] relates to NCI-H322M lung. The following applies: 10 µM unless noted.
Assay [4] deals with HOP-62 NSCLC. To be noted: 10 µM unless noted.
The test system of assay [5] is NCI-H460 lung. To be noted: 10 µM unless noted.
The subject of assay [6] is HOP-92 NSCLC. The following applies: 10 µM unless noted.
Assay [7] deals with NCI-H522 lung. The following applies: 10 µM unless noted.
In assay [8] the test system is 786-0 renal. The following applies: 10 µM unless noted.
The test system of assay [9] is COLO 205 colon. The following applies: 10 µM unless noted.
Assay [10] has as its system DU-145 prostate. To be noted: 10 µM unless noted.
For assay [11], the system named is K-562 leukemia. To be noted: 10 µM unless noted.
Assay [12] relates to MALME-3M melanoma. To be noted: 10 µM unless noted.
For assay [13], the system named is MDA-MB-231 breast. The following applies: 10 µM unless noted.
Assay [14] concerns RXF 393 renal. The following applies: 10 µM unless noted.
Assay [15] deals with SF-268 CNS. To be noted: 10 µM unless noted.
The subject of assay [16] is SF-295 CNS. To be noted: 10 µM unless noted.
For assay [17], the system named is SF-539 CNS. The following applies: 10 µM unless noted.
The subject of assay [18] is UACC-257 melanoma. The following applies: 10 µM.
Assay [19] deals with M14 melanoma. To be noted: 10 µM unless noted.

About 83,000 compounds went through this panel and 20% of them were active in at least one assay; those are over-represented in the sample as a whole.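 Results are percent growth after 48 hours of single-concentration exposure. 100 means growth as in untreated cells, lower positive values show inhibition; negative values down to -100 show cell death.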 Values without a mark were called inactive. Activity calls are given as the source filed them. The calls were made as follows: active = growth percent below 10; inactive = the rest.

Turning to `Oc1ccccc1-c1nnc(SCc2ccc(O)c3ncccc23)n1-c1ccccc1`, the growth was 17.4% in [1]; 9% (active) in assay [2]; 21.9% in [3]; 13.6% in assay [4]; 3.98% (active) in [5]; -4.85% (active) in assay [6]. For the same compound, the growth in assay [7] is -6.01% (active); in [8] it was 20.1%; in [9], 34.5%; in assay [10] it was 22.9%; in assay [11], 10.8%; in assay [12], 0.0457% (active). Besides, the growth in assay [13] is 28.2%; in assay [14], -9.85% (active); in assay [15] it was 14.9%; in assay [16] it was 1.17% (active); in [17], 7.96% (active); in [18], 1.58% (active). Also, the growth in [19] is -28.3% (active).
`C=CCn1c(SCC(=O)Nc2cccc(C(=O)/C=C/c3ccccc3)c2)nc2ccccc2c1=O`: the growth in [1] is 77.2%; in [2], 78.1%; in assay [3] it was 91.5%; in [4], 113%; in assay [5], 91.8%; in assay [6], 76.1%. The growth in assay [7] was 86.2%; in assay [8], 100%; in [9] it was 120%; in assay [10], 77.4%; in assay [12], 100%; in assay [13] it was 94.4%. The growth is 83.3% in assay [14]; 92% in [15]; 95.7% in [16]; 77.1% in assay [17]; 118% in assay [18]; 77.1% in assay [19].
Regarding `CCCC(=O)NC(c1cccnc1)c1cc(C(C)=O)c2cccnc2c1O` (stereo unspecified), the growth in assay [1] is 48.6%; in assay [2], 25%; in assay [3], 26.9%; in [4] it was 26.2%; in [5] it was 12.1%; in assay [6], 43.3%. For the same compound, the growth in [7] was 18.6%; in assay [8], 32.2%; in assay [9], 15.6%; in assay [10], 39.9%; in assay [11], 32.2%; in [12], 38.8%. For the same compound, the growth in assay [13] is 36.9%; in [14], 31.7%; in assay [15], 27.2%; in assay [16], 13.9%; in assay [17], 25.1%; in [18] it was 42.4%. Moreover, the growth in assay [19] was 12.7%.
In the case of `COc1ccc2c(ccn2C(=O)N2c3ccccc3Sc3ccccc32)c1`, the growth in [1] is 40.3%; in assay [2], 51.6%; in assay [3], 52.6%; in assay [4], 35.3%; in assay [5] it was 14.2%; in assay [6] it was 25.4%. Besides, the growth in assay [7] was -26.8% (active); in assay [8] it was 50.1%; in assay [9] it was -33.3% (active); in [10], 28.2%; in assay [11], 18.7%; in [12] it was 51.3%. Moreover, the growth in assay [13] was 64.5%; in assay [14], 12%; in assay [15], 63%; in assay [16] it was 16.5%; in assay [17] it was 11.6%; in assay [18], 70.3%. Further, in assay [19], the growth is 21.8%.
Turning to `O=C(COc1ccc(/C=C2\SC(=O)NC2=O)cc1)Nc1ccc(C(=O)/C=C/c2cc3ccccc3nc2Cl)cc1`, the growth in assay [1] is 65.3%; in assay [2], 74.9%; in [3] it was 97.8%; in assay [4], 103%; in assay [5], 86%; in assay [6] it was 88.2%. For the same compound, the growth in [7] is 65.8%; in [8], 83.6%; in assay [9], 96.3%; in assay [10], 88.7%; in assay [11], 41%; in assay [12], 98.5%. For the same compound, the growth in assay [13] was 86.6%; in assay [14], 1.92% (active); in [15], 78.2%; in [16], 75.6%; in [17], 81.5%; in [18] it was 75.3%. In assay [19], the growth is 80%.
Turning to `CN1CCN(c2ccc3c(c2)nc(NNC(=O)c2ccncn2)c2cccn23)CC1`, the growth in assay [1] is 36.2%; in assay [2], 44.5%; in assay [3], 30.2%; in assay [4] it was 35.7%; in assay [5], 27.4%; in [6], 53.1%. The growth is 18.2% in assay [7]; 9.5% (active) in assay [8]; 17.9% in assay [9]; 27.5% in assay [10]; 25.6% in assay [11]; 43.9% in [12]. Also, the growth in assay [13] was 36.9%; in assay [14] it was 66.5%; in assay [15], 26.6%; in assay [16], 0.713% (active); in [17], 24.2%; in assay [18], 42.8%. The growth in assay [19] is 9.89% (active).
Regarding `CCC(CC)N1C(=O)/C(=c2\sc3n(c2=O)C2C(NN=3)N(CC)C(=O)N2CC)c2ccccc21` (stereo unspecified), the growth is 7.64% (active) in [1]; 53.6% in [2]; 61% in assay [3]; 29.6% in assay [4]; 4.83% (active) in assay [5]; 86.7% in assay [6]. Further, the growth in assay [7] was 20.1%; in [8] it was 34.9%; in assay [9], -13.2% (active); in assay [10], 7.43% (active); in [11], 9.31% (active); in [12] it was 70%. Further, the growth in [13] was 32.8%; in assay [14], 9.61% (active); in assay [15] it was 35.7%; in assay [16], 7.59% (active); in [17], 3.34% (active); in [18] it was 69.6%.
